sEH activator = increases human soluble epoxide hydrolase activity. AID 717. P34913. activation, % at 2 µM. purified human sEH enzymatic activity, activator screen. hit rate 0.04% among 91,000; in the data active means activation above about 37%
Target sequence (P34913 whole entry, looked up): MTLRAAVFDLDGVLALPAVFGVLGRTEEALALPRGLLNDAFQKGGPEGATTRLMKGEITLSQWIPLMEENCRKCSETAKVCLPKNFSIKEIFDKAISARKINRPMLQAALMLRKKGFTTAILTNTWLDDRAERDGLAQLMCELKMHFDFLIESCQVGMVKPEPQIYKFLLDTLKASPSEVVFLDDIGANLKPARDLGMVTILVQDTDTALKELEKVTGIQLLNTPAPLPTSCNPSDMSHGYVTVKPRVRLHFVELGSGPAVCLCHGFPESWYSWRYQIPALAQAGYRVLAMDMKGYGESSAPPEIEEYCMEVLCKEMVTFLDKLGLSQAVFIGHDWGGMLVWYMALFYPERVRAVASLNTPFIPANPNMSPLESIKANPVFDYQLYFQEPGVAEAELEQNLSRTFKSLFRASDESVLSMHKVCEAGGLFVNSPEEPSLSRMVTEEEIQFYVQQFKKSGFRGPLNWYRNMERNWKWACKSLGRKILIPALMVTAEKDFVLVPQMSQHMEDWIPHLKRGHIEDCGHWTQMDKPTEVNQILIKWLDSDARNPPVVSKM
sEH inh = blocks human soluble epoxide hydrolase activity; P34913; recombinant human sEH enzymatic activity assay; inhibition, % at 2 µM; hit rate 0.34% among 91,000; AID 707; in the data active means inhibition above about 80%
SDO1 yeast rescue = sdo1-depleted yeast growth rescue; z-score at 10 µM; AID 817; S. cerevisiae sdo1-depleted JHY4D growth rescue, OD600 30 h; stronger effect = higher value; pdr5 snq2 efflux-pump mutant strain; hit rate 0.21% among 140,000;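 active means z-score above 3 at both the 24 hr and the 30 hr optical density reads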
Measles CPE = protection of cells from measles virus. protection (pct of control), % at 4 µM. Measles virus-infected cells, CPE protection, absorbance. hit rate 1.5% among 140,000. AID 841; in the data active means protection mostly above about 24%, no sharp cut-off; inactive means mostly below about 26%
Numbers stand for hits; - = inactive; . = not tested or not shown. Only some compounds are listed: those with a hit (about 1.9% of all), similar ones and a draw of the others.

SMILES	sEH activator	sEH inh	SDO1 yeast rescue	Measles CPE
CCCCCNC(=O)CCc1ccccc1	-	-	-	53
CC(C)CCn1c(CN2CCN(Cc3ccccc3)CC2)nc2c1c(=O)[nH]c(=O)n2C	.	.	-	40.8
Cc1ccc(S(=O)(=O)NNC(=O)c2ccncc2)cc1	.	.	-	-
O=C(O)CCc1nn2c3ccccc3nc2n(CCN2CCCCC2)c1=O	56.6	-	-	-
CCCCOc1ccc(C(=O)N/N=C/c2cn[nH]c2-c2ccc(OC)c(OC)c2)cc1	.	.	-	-
CCOC(=O)c1cnc2c(Cl)cc(Cl)cc2c1NCCOCCO	-	-	-	-
COc1cc2c(cc1NC(=S)NC(=O)/C=C/c1ccc(OC)c(OC)c1)oc1ccccc12	.	.	-	53
N#CCCN1CCN(S(=O)(=O)c2ccc(S(=O)(=O)NC3CCCC3)cc2)CC1	-	-	-	40
CC(=O)CC(c1ccc([N+](=O)[O-])cc1)c1c(O)c2ccccc2oc1=O (configuration not stated)	-	-	-	36
COc1ccc(CN(C(=S)Nc2ccccc2)C2CC(=O)N(c3ccc(Cl)cc3)C2=O)cc1 (configuration not stated)	-	-	-	-
O=C(Nc1ccc(C#Cc2ccccc2)cc1)C1CC1	-	-	-	58
COc1cc2c(c(O)c1OC)C(=O)C(OC)CCC2 (configuration not stated)	-	-	-	-
COc1ccc2c(c1)C(c1ccccc1)=NNC(c1ccco1)=N2	-	-	-	49
CCCCOC(=O)CCc1nc2ccccc2[nH]c1=O	-	-	-	-
CC[n+]1c(-c2ccccc2)csc1Nc1c(C)n(C)n(-c2ccccc2)c1=O	.	.	-	-
O=C(Nc1nc(-c2nc3ccccc3s2)cs1)c1ccco1	.	.	-	49.1
COC(=O)c1ccc(N2C(=O)CC(N3CCN(c4ccccc4)CC3)C2=O)cc1 (configuration not stated)	-	-	.	.
CCOc1ccccc1-n1nnnc1SCc1nc2ccccc2s1	.	.	-	-
COc1ccc(/C=N/OCC(=O)N2CC3(C)CC2CC(C)(C)C3)cc1OC (configuration not stated)	-	-	-	44
COC(=O)c1sc(=S)n(-c2ccccc2OC)c1N	-	-	-	44
COc1ccc(C2=NOC(C(=O)NCCCN3CCOCC3)C2)cc1 (configuration not stated)	-	-	-	-
Cc1cccc(Sc2ccc([N+](=O)[O-])cc2[N+](=O)[O-])n1	.	.	-	39
O=C(O)COc1ccc2occ(C(=O)c3ccccc3)c2c1	-	-	-	-
CCCNC(=O)c1cc(-c2ccco2)on1	-	-	-	-
Cc1cccc(C(=O)O/N=C/c2c(N3CCOCC3)n(C)c3ccccc23)c1	-	-	-	32.0
SMILES	sEH activator	sEH inh	SDO1 yeast rescue	Measles CPE
CCOC(=O)C(=CNc1ccc(C)cc1C)C(=O)OCC	-	-	-	37.4
CCOc1ccc2[nH]c(=O)c(CN(Cc3cccs3)Cc3nnnn3C(C)(C)CC)cc2c1	-	-	-	-
Cc1ccc(Cn2ccc(NC(=O)c3nc4ncccn4n3)n2)cc1	-	-	-	39
O=C(Nc1cnn(Cc2ccc(Cl)c(Cl)c2)c1)c1nc2ncccn2n1	-	-	-	-
Cc1ccc2[nH]c3c(NCCN4CCOCC4)ncnc3c2c1	.	.	-	-
CC(=O)Nc1ccc(N=Cc2nc(-c3ccc(C)cc3)oc2O)cc1	-	-	-	-
O=c1ccn(-c2cccc(C(F)(F)F)c2)nc1-c1ccn(-c2ccccc2)n1	-	-	-	-
O=C(NCc1cccnc1)C1CCN(C(=O)c2ccc(Cl)cc2Cl)CC1	-	-	-	35
O=c1oc2cc(Oc3c([N+](=O)[O-])cc(C(F)(F)F)cc3[N+](=O)[O-])ccc2c2c1CCCC2	-	-	-	-
CC1CCCCN1S(=O)(=O)c1ccc(NC(=O)c2cccc(-n3cnnn3)c2)cc1 (configuration not stated)	.	.	-	-
CC(=O)Nc1ccc(S(=O)(=O)N(CC(=O)O)Cc2ccccc2)cc1	-	-	-	-
COc1cccc(Cn2c(C3CC3)nc3ccc(NC(=O)c4ccco4)cc3c2=O)c1	-	-	-	-
COc1ccc(N(CC(=O)Nc2cccc(N(C)S(C)(=O)=O)c2)S(C)(=O)=O)cc1OC	-	-	-	43
Cn1cccc1/C=C1\SC(=S)N(NC(=O)c2cccc(Cl)c2)C1=O	.	.	-	-
O=C1OC(c2ccc(O)cc2)(c2ccc(O)cc2)c2ccccc21	.	.	-	-
O=C(O)Cc1ccc2c(c1)N(S(=O)(=O)c1cccc(C(F)(F)F)c1)CC(C(=O)O)O2 (configuration not stated)	-	-	-	43
Cc1ccc(-c2c3c(=O)n(C)c(=O)n(C)c3cn2Cc2ccccc2)cc1	-	-	-	38
